NPC1 prom act: NPC1 promoter activation. Huh7 NPC1 promoter luciferase reporter, 24 h. Potency, µM (top dose mostly 9.22 µM), for the others: at the highest dose activation, hits mostly activators. actives 2.4% (n = 320,000). AID 485313; note: % of control where 0% means no effect; nearly all actives have a fitted effect of over 60% in size
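Luminescence from an NPC1 promoter-driven luciferase reporter in stably transfected Huh7 cells was measured after 24 h compound treatment at 37 °C, followed by 10 min ambient incubation with luciferase detection reagent.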
SMN2 splice enh: enhancers of SMN2 splice variant expression; HEK293 SMN2-luciferase splicing reporter, luminescence, 30-36 h; Potency, µM (doses to about 46.1 µM), for inactives: at the top dose activity change, positive = activation, usual class: activators; actives 2.8% (n = 210,000); note: % of control where 0% means no effect; nearly all actives have a fitted effect of over 55% in size
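qHTS luciferase splicing reporter: luminescence rises when SMN2 exon 7 is included in transfected HEK293 cells. Compound exposure lasted 30-36 h at 37C, with 4.5 mM final sodium butyrate as control, followed by a ONE-Glo read.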
FLuc counter: firefly luciferase modulation, counter-screen for miR-21 project; AID 588342; actives 6.9% (n = 360,000); Potency, µM (top dose mostly 57.5 µM), inactives show top-dose activity change, negative = inhibition, hits mostly inhibitors; P08659; purified FLuc, Km substrates, luminescence inhibition;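 note: plate controls were vehicle for no effect and reference inhibitor for full effect; nearly all actives have a fitted effect of over 55% in size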
Target sequence (P08659 whole entry, looked up): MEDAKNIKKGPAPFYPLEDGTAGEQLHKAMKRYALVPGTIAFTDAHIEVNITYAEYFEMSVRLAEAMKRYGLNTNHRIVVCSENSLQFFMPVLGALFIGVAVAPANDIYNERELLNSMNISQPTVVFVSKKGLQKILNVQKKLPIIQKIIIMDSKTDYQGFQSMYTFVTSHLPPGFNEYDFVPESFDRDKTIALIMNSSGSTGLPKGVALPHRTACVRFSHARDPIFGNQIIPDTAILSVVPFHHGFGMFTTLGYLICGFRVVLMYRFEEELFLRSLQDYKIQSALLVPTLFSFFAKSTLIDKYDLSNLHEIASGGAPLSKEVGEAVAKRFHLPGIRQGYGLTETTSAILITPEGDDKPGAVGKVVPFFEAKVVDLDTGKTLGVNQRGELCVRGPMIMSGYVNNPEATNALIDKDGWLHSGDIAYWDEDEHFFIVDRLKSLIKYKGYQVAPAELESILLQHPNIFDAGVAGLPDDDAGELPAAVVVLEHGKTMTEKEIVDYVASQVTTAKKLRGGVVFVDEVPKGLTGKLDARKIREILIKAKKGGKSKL
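Biochemical qHTS of compounds, final roughly 60 µM downward over six points, against 10 nM purified firefly luciferase using Km concentrations of substrates (10 uM D-luciferin, 10 uM ATP) in Tris acetate pH 7.5 buffer; luminescence output.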
ELG1 genotox: genotoxicity induction in ELG1-luciferase HEK293T cells; HEK293T ELG1-luciferase reporter, luminescence, 16 h; Potency, µM (series often up to 46 µM), inactives show at the top dose activity change, positive = activation, usual class: activators; actives 1.3% (n = 330,000); note: % of control where 0% means no effect; nearly all actives have a fitted effect of over 60% in size
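Genotoxicity was scored as increased ELG1-luciferase reporter signal, measured by ONE-Glo luminescence (30 min, room temperature). Compound or vehicle exposure of the HEK293T reporter cells lasted 16 hr at 37°C.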
Rab9 promoter act: activates the Rab9 promoter | Huh7 Rab9 promoter-luciferase reporter, luminescence, 24 h | actives 2.8% (n = 320,000) | AID 485297 | Potency, µM (highest dose often 9.22 µM), for the others: at the top dose activation, negative = inhibition, hits mostly activators; note: % of control where 0% means no effect; nearly all actives have a fitted effect of over 60% in size
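Huh7 reporter line, Rab9 promoter upstream of luciferase. Compound exposure 24 h at 37 °C in reduced-serum medium with 10% FBS. Read-out: luminescence.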
p53 reactivation: mutant p53 re-activation in reporter cells; H1299 p53-A138V BP100-luciferase reporter, luminescence, 24 h; Potency, µM (top dose mostly 92.2 µM), for the others: at the highest dose activity change, positive = activation, hits mostly activators; actives 0.063% (n = 320,000); note: % of control where 0% means no effect; nearly all actives have a fitted effect of over 45% in size
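p53-null H1299 cells stably carrying temperature-sensitive p53-A138V and a BP100-luciferase reporter were pinned with compounds (4-point, 1:5 series) and held 24 hrs at 37 deg C. Luminescence was read 10 min after detection reagent.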
Numbers without * were called inactive; ? = inconclusive; . = no result given; [ ] = dose if it differs, or a comment. Sampled rows, rich in hits. Any-hit rate of the full collection: about 7.3%. Calls come from the whole dose curve; as a rule, active = well fitted curve in the direction sought with a large enough effect; inconclusive = small, poorly fitted or top-dose-only effect, or another doubt; inactive = no such curve, though single readings can be large; an effect the other way counts as inactive or inconclusive. Potency is the fitted concentration of half-maximal effect.

SMILES	NPC1 prom act	SMN2 splice enh	FLuc counter	ELG1 genotox	Rab9 promoter act	p53 reactivation
CCc1ccc(-n2nc(C)c3c(C)cc(=O)n(CC(=O)Nc4cc(C)ccc4C)c32)cc1	.	.	-4%	.	.	.
CCOC(=O)c1c(C)[nH]c(C(=O)OCc2ccc(F)cc2)c1C	2.2µM*	.	4.8µM*	15µM*	1.6µM*	?
C=CCn1c(C)cc(C(=O)Cn2ncc(Cl)c(Cl)c2=O)c1C	-16%	?	5.4µM*	-15%	-25%	-11%
CC/C(=N\Nc1nncc2ccccc12)c1ccc(F)cc1	?	.	12µM*	16µM*	?	?
Cc1nn(-c2ccccc2)c(Cl)c1/C=N/NC(=O)C1COc2ccccc2O1 (stereo unspecified)	-2%	0%	7.6µM*	3%	-1%	-3%
Cc1ccc(-c2ccc(SCC(=O)c3ccccc3)nn2)cc1	?	6.3µM*	15µM*	?	?	?
COc1cc(/C=N/N=C2/NC(=O)C(Cc3ccc(F)cc3)S2)ccc1O (stereo unspecified)	17%	31%	2.7µM*	?	25%	7%
O=C(NCCc1ccccc1)c1cnc2ccccn2c1=O	0.89µM*	4µM*	11µM*	21%	0.56µM*	7%
N#C[C@H](C(=O)O)C(c1c(Cl)cccc1Cl)[C@H](C#N)C(=O)O	.	-7%[9.22 µM]	.	.	.	.
O=c1nc(Nc2ccc(OCc3ccccc3)cc2)sc2ncccc12	-2%	3.5µM*	-2%	-3%	13%	16%
COc1cc(/C=C2/SC(=O)NC2=O)ccc1OC(=O)c1ccco1	0%	.	17µM*	7%	9%	?
NNC(=S)NCCc1ccccc1	6%	6%	-1%	-3%	7%	-3%
O=S(=O)(NC1CC2CCC1C2)c1ccc(Br)cc1 (stereo unspecified)	-5%	.	3%	-2%	-1%	?
Oc1ccc(/C=N/NC(=S)Nc2cccnc2)c(O)c1O	-3%	.	19µM*	-17%	-3%	-8%
COc1ccc(/C=C/C(=O)Nc2cccc(N3CCOCC3)c2)cc1OC	4%	11%	27µM*	-5%	3%	-4%
c1ccc(CSc2ncnc3c2cnn3-c2ccccc2)cc1	?	22µM*	12µM*	?	?	27%
Cn1cnc2cc(NC(=O)COc3ccccc3)ccc21	12%	.	24µM*	?	24%	24%
CCNC(=O)COC(=O)c1ccc(-c2nc3ccccc3s2)s1	17%	13µM*	1.3µM*	?	?	-7%
CNC(=O)COC(=O)c1cccnc1SC	1%	-7%	1%	0%	-1%	0%
CC(=O)Nc1cc2c(cc1C(=O)c1ccc(C)cc1)OCCO2	.	-17%	-1%	.	.	.
COc1ccc(N2CCN(Cc3nc4c(c(=O)[nH]c(=O)n4C)n3Cc3ccccc3F)CC2)cc1	.	-9%	5%	.	.	.
Cc1ccc(-c2cnc(-c3ccncc3)o2)cc1	?	22µM*	6.7µM*	18µM*	?	?
Cc1ccccc1NC(=O)c1cccc(NC(=O)c2ccco2)c1	-3%	.	?	-1%	0%	.
Cc1ccc2c(c1)C(c1ccncc1)=NNC(c1ccccc1)=N2	?	.	17µM*	7%	2.8µM*	12%
CCOC(=O)c1ccc2c(c1)n(CC)c(C)[n+]2CC	0%	-6%	-3%	-2%	-1%	0%
SMILES	NPC1 prom act	SMN2 splice enh	FLuc counter	ELG1 genotox	Rab9 promoter act	p53 reactivation
O=S(=O)(Nc1nc2ccccc2nc1N1CCc2ccccc2C1)c1ccc(Br)cc1	-2%	?	15µM*	?	-2%	?
COc1ccc(/C=C/C(=O)Nn2cnnc2)cc1	-4%	57%	15µM*	2%	-7%	?
CCOc1ccc(CCNC(=O)c2nc(-c3cccc(F)c3)n3c2CCCCC3)cc1OCC	.	.	-8%	.	.	.
O=C(Oc1ccccc1F)c1nc(SCc2ccc(F)cc2)ncc1Cl	.	8%	-3%	.	.	.
O=C(O)c1cc2cc(OCc3ccccc3)ccc2[nH]1	5%	-2%	19µM*	12%	10%	2%
O=C(Oc1ccc(OC(=O)N2CCCCC2)cc1)N1CCCCC1	-2%	2%	3%	8%	4%	5%
O=C(OCC(=O)c1cccc2ccccc12)c1ccc(CO)cc1	?	.	12µM*	17%	22%	-2%
CCc1cccc(NC(=O)Cn2c(=O)n(CCCCCC(=O)NCc3ccc(F)cc3)c(=O)c3sccc32)c1	.	-3%	-10%	.	.	.
Fc1ccccc1/C=N/Nc1nn[nH]n1	-3%	-16%	0%	5%	14%	-1%
COc1ccc(C(=O)Nc2nnc(S(=O)(=O)N3CCCc4ccccc43)s2)cc1	.	.	-5%	.	.	.
Cc1cccc(N2CCN(Cc3nnc(-c4ccc5c(c4)OCO5)o3)CC2)c1C	.	-1%	-9%	.	.	.
Cc1ccc(Nc2nc(NCc3ccco3)c3ccccc3n2)cc1	6%	-76%	21µM*	-16%	0%	1%
